Experimental data from PubChem BioAssay (NCATS).
Records with an inconclusive call do not appear. Where a call stands in place of a potency, no number is given. Active and inactive are the calls of the source. The call rests on the fitted dose curve; in most records, active means well fitted inhibition curve with a large enough effect; inconclusive means small, poorly fitted or top-dose-only effect; inactive means flat fitted curve, though single readings scatter.

Target: Calcium and integrin-binding protein 1 (Homo sapiens) (UniProt Q99828)
Assay: Primary qHTS for Identification of Calcium Integrin Binding Protein 1 (CIB1) Competitor (AID 1508620); further: top concentration of the series differs between compounds
Settings: CIB1-GST / FITC-alphaIIb peptide fluorescence polarization; series mostly up to 114 µM
Summary of the method: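 Fluorescence polarization competition: GST-tagged CIB1 (1 uM final) preincubated with compound 15 min at room temperature, then FITC-labelled alphaIIb peptide (100 nM final) added. After 15 min at room temperature, polarization read at Ex 480/Em 540.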

Calcium and integrin-binding protein 1 (Homo sapiens), sequence (Q99828 whole entry, looked up): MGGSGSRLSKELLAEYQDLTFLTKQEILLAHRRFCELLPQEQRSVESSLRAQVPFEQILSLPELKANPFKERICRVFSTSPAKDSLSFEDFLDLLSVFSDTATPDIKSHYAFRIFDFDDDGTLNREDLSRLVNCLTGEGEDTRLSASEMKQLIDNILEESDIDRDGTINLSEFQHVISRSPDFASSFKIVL

| Structure (SMILES) | Potency |
| --- | --- |
| Brc1sc2c(c1-c1nc3ccccc3s1)CCNC2 | inactive |
| CCc1nn2c(=O)cc(-c3ccncc3)nc2s1 | inactive |
| Cc1cc2c(s1)c1cnn(Cc3c(F)ccc(C)c3F)c(=O)c1n2C | inactive |
| Cc1cc(-c2ccccc2)nc2c(C(=O)Nc3ccc(Cl)c(Cl)c3)cnn12 | inactive |
| CCOC(=O)c1c(-c2ccccc2)no[n+]1[O-] | inactive |
